# Experimental data: PubChem BioAssay (Tox21)
# Unmarked numbers belong to inactive results. Results filed as inconclusive are left out. Entries that show only a call come without a potency. Active and inactive are the calls of the source. Unless noted, calls come from the whole dose curve; as a rule, active = well fitted curve in the direction sought with a large enough effect in the repeat runs; inconclusive = weak or mixed curves; inactive = no such curve, though single readings can be large; an effect the other way counts as inactive or inconclusive.
# How the values were obtained:
# [1] = qHTS assay to identify small molecule agonists of the hypoxia (HIF-1) signaling pathway - cell viability counter screen (AID 1224844; calls by dose curve; note: nearly all actives have a fitted effect of over 50% in size; note: potency is the fitted concentration of half-maximal effect)
# Outline: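 Cells (HRE-bla ME-180, 2,000 per well) sat 5 hrs at 37C, got compound for 17 hrs, were read for CCF4-AM FRET, and were finally lysed with CellTiter-Glo for a 30 min room-temperature luminescence read.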
# [2] = qHTS assay to identify small molecule agonists of H2AX (AID 1224845; active = well fitted activation curve with a large enough effect in the signal ratio in the repeat runs, not every such curve was filed as active; the % refers to the signal ratio)
# Outline: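 Wild-type CHO-K1 cells plated overnight, then exposed 3 hr at 37C to compounds at 15 concentrations (0.76% DMSO). Lysed, then HTRF anti-pH2AX(S139)-cryptate/anti-H2AX-d2 detection after 24 hr at room temperature; emissions 665 and 620 nm.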
# [3] = qHTS assay to identify small molecule agonists of the estrogen related receptor (ERR) signaling pathway from Tox21 library (AID 1224849; calls by dose curve; note: nearly all actives have a fitted effect of over 15% in size); settings: ERR reporter cell line, ONE-Glo luciferase, 18 h; at 92.4 µM (top of the series) unless noted
# Outline: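 Screening used an NTP-provided ERR luciferase cell line. Compounds in DMSO were added 6 h after seeding and left 18 h at 37 C before a 30 min ONE-Glo step and luminescence reading.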
# [4] = qHTS RealTime-Glo MT Cell Viability Assay in HepG2 cells - 24 hour (AID 1224867); note: nearly all actives have a fitted effect of over 50% in size
# Outline: (§1)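 HepG2 cells were seeded at 600 cells/well together with NanoLuc luciferase and a cell-permeant prosubstrate, preincubated 5 h at 37 C/5% CO2, then pin-dosed with compounds in DMSO. Nonlytic luminescence from viable cells was read at each time point.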
# [5] = A CellTox Green Cytotoxicity Assay to monitor cytotoxicity in HEK293 cells - 40 hour (AID 1224871); note: nearly all actives have a fitted effect of over 45% in size; note: potency is the fitted concentration of half-maximal effect
# Outline: (§2)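 Fluorescence intensity, read at 0, 8, 16, 24, 32 and 40 h of compound treatment, reflected dye binding to DNA of dead HEK293 cells; compounds (23 nL, DMSO) were added 5 h after plating cells with reagent.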
# [6] = qHTS RealTime-Glo MT Cell Viability Assay in HEK293 cells - 16 hour (AID 1224872); note: nearly all actives have a fitted effect of over 50% in size; note: potency is the fitted concentration of half-maximal effect
# Outline: (§3)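 HEK293 cells were seeded at 600 cells/well together with NanoLuc luciferase and cell-permeant prosubstrate, preincubated 5 h at 37 C/5% CO2, then given compound in DMSO by pintool. Luminescence from viable-cell prosubstrate reduction was read repeatedly over 40 h.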
# [7] = qHTS RealTime-Glo MT Cell Viability Assay in HepG2 cells - 8 hour (AID 1224873); note: nearly all actives have a fitted effect of over 55% in size; note: potency is the fitted concentration of half-maximal effect
# Outline: (§4)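 HepG2 cells mixed with RealTime-Glo MT reagents (NanoLuc plus cell-permeant prosubstrate) were seeded at 600 cells/well, incubated 5 h at 37 C/5% CO2, then pinned with compounds in DMSO; nonlytic luminescence tracked viability during 40 h treatment.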
# [8] = A CellTox Green Cytotoxicity Assay to monitor cytotoxicity in HEK293 cells - 24 hour (AID 1224875); note: nearly all actives have a fitted effect of over 45% in size; note: potency is the fitted concentration of half-maximal effect
# Outline: as §2
# [9] = A CellTox Green Cytotoxicity Assay to monitor cytotoxicity in HepG2 cells - 16 hour (AID 1224876); note: nearly all actives have a fitted effect of over 45% in size; note: potency is the fitted concentration of half-maximal effect
# Outline: (§5)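 Using 1536-well format, dye-containing HepG2 suspension was seeded, allowed 5 h at 37 C/5% CO2, dosed by pintool with compounds, positive and negative controls, and imaged for fluorescence across 40 h.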
# [10] = A CellTox Green Cytotoxicity Assay to monitor cytotoxicity in HepG2 cells - 24 hour (AID 1224878); note: nearly all actives have a fitted effect of over 45% in size; note: potency is the fitted concentration of half-maximal effect
# Outline: as §5
# [11] = qHTS RealTime-Glo MT Cell Viability Assay in HEK293 cells - 0 hour (AID 1224880)
# Outline: (§6)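 Viable HEK293 cells reduce a cell-permeant prosubstrate; the product diffuses out and is consumed by NanoLuc in the medium to give light. Compounds went in after a 5 h incubation and plates were read over the treatment course.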
# [12] = A CellTox Green Cytotoxicity Assay to monitor cytotoxicity in HEK293 cells - 0 hour (AID 1224869); note: nearly all actives have a fitted effect of over 50% in size
# Outline: as §2
# [13] = qHTS RealTime-Glo MT Cell Viability Assay in HepG2 cells - 40 hour (AID 1224870); note: nearly all actives have a fitted effect of over 50% in size; note: potency is the fitted concentration of half-maximal effect
# Outline: as §4
# [14] = qHTS RealTime-Glo MT Cell Viability Assay in HepG2 cells - 32 hour (AID 1224877); note: nearly all actives have a fitted effect of over 55% in size; note: potency is the fitted concentration of half-maximal effect
# Outline: as §1
# [15] = A CellTox Green Cytotoxicity Assay to monitor cytotoxicity in HepG2 cells - 40 hour (AID 1224879); note: nearly all actives have a fitted effect of over 40% in size; note: potency is the fitted concentration of half-maximal effect
# Outline: as §5
# [16] = qHTS assay to identify small molecule agonists of the hypoxia (HIF-1) signaling pathway (AID 1224846; active = well fitted activation curve with a large enough effect in the signal ratio in the repeat runs, not every such curve was filed as active; the % refers to the signal ratio)
# Outline: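 A low-serum medium (0.5% dialyzed FBS) holding 2,000 HRE-bla ME-180 cells per well is preincubated for 5 hrs, dosed with compounds by pintool, and kept a further 17 hrs at 37C, 5% CO2 before CCF4-AM FRET detection of beta-lactamase.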
# [17] = qHTS RealTime-Glo MT Cell Viability Assay in HEK293 cells - 40 hour (AID 1224874); settings: RealTime-Glo luminescence; max response: active compounds read low; note: nearly all actives have a fitted effect of over 50% in size; note: potency is the fitted concentration of half-maximal effect
# Outline: as §6
# [18] = qHTS assay to identify small molecule agonists of H2AX - cell viability counter screen (AID 1224847; calls by dose curve; note: nearly all actives have a fitted effect of over 30% in size; note: potency is the fitted concentration of half-maximal effect)
# Outline: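 For this counter screen, overnight-attached CHO-K1 cells received test compounds (15 concentrations, 0.76% DMSO final); 3 hr later at 37C, CellTiter-Glo reagent was added and luminescence recorded after 30 min at room temperature.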
# [19] = qHTS RealTime-Glo MT Cell Viability Assay in HEK293 cells - 32 hour (AID 1224868); note: nearly all actives have a fitted effect of over 50% in size; note: potency is the fitted concentration of half-maximal effect
# Outline: as §3
# [20] = qHTS assay to identify small molecule antagonists of the estrogen related receptor (ERR) signaling pathway from Tox21 library (AID 1224848); note: nearly all actives have a fitted effect of over 50% in size; note: potency is the fitted concentration of half-maximal effect
# Outline: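 Screening used an ERR reporter line supplied by NTP, exposed for 18 h at 37 C to library compounds delivered in DMSO. Signal was luciferase luminescence developed with ONE-Glo at room temperature for 30 min.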
compound,measurement,setting,value
O=C(Nc1ccccc1)c1ccccc1O,Potency,[1],inactive
same,Potency,[2],inactive
same,"activity change, positive = activation",[3],-30.7%
same,Potency,[4],inactive
same,Potency,[5],inactive
same,Potency,[6],inactive
same,Potency,[7],inactive
same,Potency,[8],inactive
same,Potency,[9],inactive
same,Potency,[10],inactive
same,Potency,[11],inactive
CCCCCCCCCCO[C@@H]1O[C@H](CO)[C@@H](O)[C@H](O)[C@H]1O,Potency,[1],inactive
same,Potency,[2],inactive
same,Potency,[4],inactive
same,Potency,[12],inactive
same,Potency,[13],inactive
same,Potency,[6],inactive
same,Potency,[7],inactive
same,Potency,[9],inactive
same,Potency,[14],inactive
same,Potency,[10],inactive
same,Potency,[15],inactive
same,Potency,[11],inactive
CCOc1ccc(O)cc1,Potency,[1],inactive
same,Potency,[16],inactive
same,Potency,[4],inactive
same,Potency,[12],inactive
same,Potency,[13],inactive
same,Potency,[5],inactive
same,Potency,[7],inactive
same,Potency,[17],11 µM (active)
same,Potency,[8],inactive
same,Potency,[9],inactive
same,Potency,[14],inactive
same,Potency,[15],inactive
same,Potency,[11],inactive
C=C(C)C(=O)OCCOCC,Potency,[1],inactive
same,Potency,[16],inactive
same,Potency,[12],inactive
same,Potency,[13],inactive
same,Potency,[5],inactive
same,Potency,[6],inactive
same,Potency,[7],inactive
same,max response,[17],17.3%
same,Potency,[8],inactive
same,Potency,[9],inactive
same,Potency,[14],inactive
same,Potency,[10],inactive
same,Potency,[15],inactive
same,Potency,[11],inactive
Cc1ccc(C(=O)Oc2ccc(C(O)CNC(C)(C)C)cc2OC(=O)c2ccc(C)cc2)cc1 (stereo not given),Potency,[1],inactive
same,Potency,[16],inactive
same,Potency,[18],inactive
same,Potency,[12],inactive
same,Potency,[13],23.9 µM (active)
same,Potency,[5],23.9 µM (active)
same,Potency,[7],21.3 µM (active)
same,Potency,[8],23.9 µM (active)
same,Potency,[9],21.3 µM (active)
same,Potency,[14],23.9 µM (active)
same,Potency,[15],19 µM (active)
same,Potency,[11],inactive
CCCCCCCCCCCCCCCCCCOS(=O)(=O)O,Potency,[1],38.9 µM (active)
same,Potency,[2],inactive
same,"activity change, positive = activation",[3],-38.9%
same,Potency,[4],inactive
same,Potency,[12],inactive
same,Potency,[13],inactive
same,Potency,[6],inactive
same,Potency,[7],inactive
same,Potency,[14],inactive
same,Potency,[11],inactive
Cc1ccc(N=Nc2c(O)c(C(=O)O)cc3ccccc23)c(S(=O)(=O)O)c1,Potency,[1],inactive
same,Potency,[16],inactive
same,Potency,[4],inactive
same,Potency,[12],inactive
same,Potency,[13],inactive
same,Potency,[6],inactive
same,Potency,[7],inactive
same,max response,[17],1.56%
same,Potency,[8],inactive
same,Potency,[9],inactive
same,Potency,[14],inactive
same,Potency,[10],inactive
same,Potency,[15],inactive
same,Potency,[11],inactive
CC(=O)OC[C@H]1O[C@@H](n2ncc(=O)[nH]c2=O)[C@H](OC(C)=O)[C@@H]1OC(C)=O,Potency,[1],inactive
same,Potency,[16],inactive
same,Potency,[18],inactive
same,Potency,[4],inactive
same,Potency,[19],inactive
same,Potency,[12],inactive
same,Potency,[13],inactive
same,Potency,[5],inactive
same,Potency,[6],inactive
same,Potency,[7],inactive
same,Potency,[8],inactive
same,Potency,[9],inactive
same,Potency,[14],inactive
same,Potency,[10],inactive
same,Potency,[15],inactive
same,Potency,[11],inactive
OC(CN1CCC(Cc2ccc(F)cc2)CC1)c1ccc(Cl)cc1 (stereo not given),Potency,[1],inactive
same,Potency,[2],inactive
same,Potency,[19],10.7 µM (active)
same,Potency,[12],inactive
same,Potency,[5],21.3 µM (active)
same,Potency,[6],9.52 µM (active)
same,Potency,[17],9.52 µM (active)
same,Potency,[10],21.3 µM (active)
same,Potency,[15],23.9 µM (active)
CCCCCCCCCc1ccc(OCCOCCO)cc1,Potency,[1],inactive
same,Potency,[18],37.6 µM (active)
same,Potency,[19],1.15 µM (active)
same,Potency,[12],inactive
same,Potency,[5],13 µM (active)
same,Potency,[6],1.45 µM (active)
same,Potency,[17],1.03 µM (active)
same,Potency,[8],14.5 µM (active)
same,Potency,[10],18.3 µM (active)
same,Potency,[15],20.5 µM (active)
same,Potency,[11],inactive
CCCCc1ncc(/C=C(\Cc2cccs2)C(=O)O)n1Cc1ccc(C(=O)O)cc1,Potency,[1],inactive
same,Potency,[16],inactive
same,Potency,[18],inactive
same,Potency,[4],inactive
same,Potency,[12],inactive
same,Potency,[13],inactive
same,Potency,[5],inactive
same,Potency,[6],inactive
same,max response,[17],2.83%
same,Potency,[8],inactive
same,Potency,[14],inactive
same,Potency,[10],inactive
same,Potency,[15],inactive
same,Potency,[11],inactive
CCCNCC(O)COc1ccccc1C(=O)CCc1ccccc1 (stereo not given),Potency,[1],inactive
same,Potency,[2],inactive
same,Potency,[4],inactive
same,Potency,[19],2.39 µM (active)
same,Potency,[13],inactive
same,Potency,[5],inactive
same,Potency,[6],2.13 µM (active)
same,Potency,[7],inactive
same,Potency,[17],2.39 µM (active)
same,Potency,[8],inactive
same,Potency,[14],inactive
CNCCCCOc1ccccc1Cc1ccccc1,Potency,[1],inactive
same,Potency,[16],inactive
same,Potency,[12],inactive
same,Potency,[7],inactive
same,Potency,[17],23.9 µM (active)
same,Potency,[15],23.9 µM (active)
same,Potency,[11],inactive
Brc1c2ccccc2cc2ccccc12,Potency,[1],inactive
same,Potency,[2],inactive
same,Potency,[4],inactive
same,Potency,[12],inactive
same,Potency,[13],inactive
same,max response,[17],-17.1%
same,Potency,[8],inactive
same,Potency,[9],inactive
same,Potency,[14],inactive
same,Potency,[15],inactive
same,Potency,[11],inactive
O=C(c1ccc(F)cc1)C1CCN(CCn2c(=S)[nH]c3ccccc3c2=O)CC1,Potency,[1],21.3 µM (active)
same,Potency,[16],inactive
same,Potency,[18],49.2 µM (active)
same,Potency,[20],26.6 µM (active)
same,"activity change, positive = activation",[3],-56.8% [at 42.5 µM]
same,Potency,[19],5.35 µM (active)
same,Potency,[12],inactive
same,Potency,[13],inactive
same,Potency,[6],3.38 µM (active)
same,Potency,[17],5.35 µM (active)
same,Potency,[8],inactive
same,Potency,[9],inactive
same,Potency,[14],inactive
same,Potency,[10],inactive
Nc1ccc(N)c2c1C(=O)c1ccccc1C2=O,Potency,[1],inactive
same,Potency,[16],inactive
same,Potency,[20],43.3 µM (active)
same,"activity change, positive = activation",[3],-37.5%
same,Potency,[13],inactive
same,Potency,[5],inactive
same,Potency,[8],inactive
same,Potency,[9],inactive
same,Potency,[10],inactive
same,Potency,[15],inactive
same,Potency,[11],inactive
COc1cc(Cl)ccc1Oc1ccc(Cl)cc1Cl,Potency,[1],inactive
same,Potency,[16],inactive
same,Potency,[18],97.9 µM (active)
same,Potency,[20],inactive
same,Potency,[4],inactive
same,Potency,[19],inactive
same,Potency,[12],inactive
same,Potency,[13],inactive
same,Potency,[5],inactive
same,Potency,[7],inactive
same,max response,[17],-24.6%
same,Potency,[8],inactive
same,Potency,[14],inactive
same,Potency,[15],inactive
same,Potency,[11],inactive
